Laboratory results as given in publication PMC8384837, “Expanding the binding specificity for RNA recognition by a PUF domain”.

Key:
Test in all cases: yeast three-hybrid, YBZ-1, SC-Leu-His + 0.5 mM 3-AT, 4 days
Details in all cases: tags: N-Gal4 AD-HA kept; label: inside an RPR1-promoter hybrid RNA with tandem MS2 sites; ssRNA
[1] = molecular target: PUM1 PUF domain R3-LWS (Homo sapiens, UniProt Q14671 828-1176, C935L;R936W;Q939S)
Summary of the method: (§1)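 Sequencing with Illumina followed PCR amplification of the repeat regions from transformants grown four days on SC-Leu (input) or SC-Leu-His + 0.5 mM 3-AT (selection). The transformants were strain YBZ-1 with a LexA–MS2 coat fusion and a HIS3 reporter, carrying Pumilio-1 PUF domain libraries and matching RNA elements. The interaction score is the log change in variant frequency from input to selection, computed in log2 with a pseudocount of 1 for absent variants.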

[2] = molecular target: PUM1 PUF domain R4-FGR (Homo sapiens, UniProt Q14671 828-1176, N971F;H972G;Q975R)
Summary of the method: as §1

[3] = molecular target: PUM1 PUF domain R4-SPM (Homo sapiens, UniProt Q14671 828-1176, N971S;H972P;Q975M)
Summary of the method: as §1

[4] = molecular target: PUM1 PUF domain R5-KTN (Homo sapiens, UniProt Q14671 828-1176, C1007K;R1008T;Q1011N)
Summary of the method: as §1

[5] = molecular target: PUM1 PUF domain R5-QLS (Homo sapiens, UniProt Q14671 828-1176, C1007Q;R1008L;Q1011S)
Summary of the method: as §1

[6] = molecular target: PUM1 PUF domain R7-IMG (Homo sapiens, UniProt Q14671 828-1176, S1079I;N1080M;E1083G)
Summary of the method: as §1

[7] = molecular target: PUM1 PUF domain R5-NLL (Homo sapiens, UniProt Q14671 828-1176, C1007N;R1008L;Q1011L)
Summary of the method: as §1

[8] = molecular target: PUM1 PUF domain R5-NKR (Homo sapiens, UniProt Q14671 828-1176, C1007N;R1008K;Q1011R)
Summary of the method: as §1

PUM1 PUF domain R4-SPM, sequence (Q14671 828-1176 N971S/H972P/Q975M): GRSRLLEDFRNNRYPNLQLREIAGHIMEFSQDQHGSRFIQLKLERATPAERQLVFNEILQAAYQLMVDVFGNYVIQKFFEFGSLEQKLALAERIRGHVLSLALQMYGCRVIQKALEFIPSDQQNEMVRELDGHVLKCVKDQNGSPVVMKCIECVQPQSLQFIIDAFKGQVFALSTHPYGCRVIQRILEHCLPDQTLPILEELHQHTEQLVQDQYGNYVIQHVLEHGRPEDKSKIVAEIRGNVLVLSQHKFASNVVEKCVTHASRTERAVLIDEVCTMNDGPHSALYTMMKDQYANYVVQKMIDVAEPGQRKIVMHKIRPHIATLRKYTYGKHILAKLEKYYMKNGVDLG
PUM1 PUF domain R5-QLS, sequence (Q14671 828-1176 C1007Q/R1008L/Q1011S): as the sequence (Q14671 828-1176 N971S/H972P/Q975M) above, with S144N, P145H, M148Q, C180Q, R181L, Q184S counted along it
PUM1 PUF domain R5-NLL, sequence (Q14671 828-1176 C1007N/R1008L/Q1011L): as the sequence (Q14671 828-1176 N971S/H972P/Q975M) above, with S144N, P145H, M148Q, C180N, R181L, Q184L counted along it
PUM1 PUF domain R4-FGR, sequence (Q14671 828-1176 N971F/H972G/Q975R): as the sequence (Q14671 828-1176 N971S/H972P/Q975M) above, with S144F, P145G, M148R counted along it
PUM1 PUF domain R5-KTN, sequence (Q14671 828-1176 C1007K/R1008T/Q1011N): as the sequence (Q14671 828-1176 N971S/H972P/Q975M) above, with S144N, P145H, M148Q, C180K, R181T, Q184N counted along it
PUM1 PUF domain R3-LWS, sequence (Q14671 828-1176 C935L/R936W/Q939S): as the sequence (Q14671 828-1176 N971S/H972P/Q975M) above, with C108L, R109W, Q112S, S144N, P145H, M148Q counted along it
PUM1 PUF domain R5-NKR, sequence (Q14671 828-1176 C1007N/R1008K/Q1011R): as the sequence (Q14671 828-1176 N971S/H972P/Q975M) above, with S144N, P145H, M148Q, C180N, R181K, Q184R counted along it
PUM1 PUF domain R7-IMG, sequence (Q14671 828-1176 S1079I/N1080M/E1083G): as the sequence (Q14671 828-1176 N971S/H972P/Q975M) above, with S144N, P145H, M148Q, S252I, N253M, E256G counted along it

Sequence: GGCUAGAACUAGUGGAUCCCCCGGCGCCCGGCGGCUCGAGCCCGGGUAAGUGUAAGUAGUCUGCAUGCCGCCGGGCGCCAUGCCUGCAGGUCGACUCUAGAAAACAUG
- binding signal [1]: 6.62 log2 enrichment (interaction score)

Sequence: GGCUAGAACUAGUGGAUCCCCCGGCGCCCGGCGGCUCGAGCCCGGGUAAGUGUACAUAGUCUGCAUGCCGCCGGGCGCCAUGCCUGCAGGUCGACUCUAGAAAACAUG
- binding signal [2]: 2.88 log2 enrichment (interaction score)
- binding signal [3]: 0.15 log2 enrichment (interaction score)

Sequence: GGCUAGAACUAGUGGAUCCCCCGGCGCCCGGCGGCUCGAGCCCGGGUAAGUGUCAAUAGUCUGCAUGCCGCCGGGCGCCAUGCCUGCAGGUCGACUCUAGAAAACAUG
- binding signal [4]: 3.79 log2 enrichment (interaction score)

Sequence: GGCUAGAACUAGUGGAUCCCCCGGCGCCCGGCGGCUCGAGCCCGGGUAAGUGUGAAUAGUCUGCAUGCCGCCGGGCGCCAUGCCUGCAGGUCGACUCUAGAAAACAUG
- binding signal [5]: 2.16 log2 enrichment (interaction score)

Sequence: GGCUAGAACUAGUGGAUCCCCCGGCGCCCGGCGGCUCGAGCCCGGGUAAGUUUAAAUAGUCUGCAUGCCGCCGGGCGCCAUGCCUGCAGGUCGACUCUAGAAAACAUG
- binding signal [6]: 3.68 log2 enrichment (interaction score)

Sequence: GGCUAGAACUAGUGGAUCCCCCGGCGCCCGGCGGCUCGAGCCCGGGUAAGUGUUAAUAGUCUGCAUGCCGCCGGGCGCCAUGCCUGCAGGUCGACUCUAGAAAACAUG
- binding signal [7]: 2.94 log2 enrichment (interaction score)
- binding signal [8]: 5.24 log2 enrichment (interaction score)
